Source: PubChem BioAssay AID624110 (Broad Institute, 2012)
Activity calls are given as the source filed them.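 Rule for the calls: active = signal falls with dose and the fitted half-maximal concentration is at most twice the highest valid tested dose; inconclusive = flat fit with a moderate signal drop, or unreliable fit; inactive = opposite effect, flat near zero, or potency past limit.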

target: PglD acetyltransferase (Campylobacter jejuni) (UniProt O86157); experiment: PglD acetyltransferase inhibitors, dose response, biochemical, DTNB absorbance, Campylobacter jejuni, cherry-picked samples (AID 624110); conditions: purified C. jejuni PglD, DTNB absorbance 412 nm; series mostly up to 19.5 µM; normalized activity % vs neutral control (lower = more inhibition): at the top concentration
Sequence (O86157 1-203): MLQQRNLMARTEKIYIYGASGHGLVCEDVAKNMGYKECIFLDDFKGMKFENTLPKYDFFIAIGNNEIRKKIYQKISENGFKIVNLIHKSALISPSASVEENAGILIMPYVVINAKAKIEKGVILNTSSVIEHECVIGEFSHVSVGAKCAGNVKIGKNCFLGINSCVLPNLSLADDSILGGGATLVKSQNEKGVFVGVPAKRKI

| SMILES | normalized activity % vs neutral control (lower = more inhibition) |
| --- | --- |
| CO[C@@H]1CN(C)C(=O)c2ccc(NS(C)(=O)=O)cc2OC[C@@H](C)N(C(=O)C2CCOCC2)C[C@H]1C | -0.403% (inactive) |
| O=C(N[C@H]1C=C[C@@H](CC(=O)N2CCCCC2)O[C@H]1CO)c1ccc2c(c1)OCO2 | 5.79% (inactive) |
| Cc1noc(C)c1NC(=O)Nc1cccc2c1O[C@H](CN(C)C(=O)Nc1cccc3ccccc13)[C@@H](C)CN([C@H](C)CO)C2=O | 7.55% (inactive) |
| COCC#Cc1cnc2c(c1)C(=O)N([C@@H](C)CO)C[C@H](C)[C@@H](CN(C)C(=O)C1CCC1)O2 | 6.81% [at 21 µM] (inactive) |
| O=C(C[C@@H]1C[C@@H]2c3cc(NC(=O)NC4CCCCC4)ccc3O[C@@H]2[C@@H](CO)O1)NCc1cccnc1 | 6.3% (inactive) |
| CC(C)NC(=O)N(C)C[C@@H]1Oc2ccc(NC(=O)Cc3cn(C)c4ccccc34)cc2C(=O)N([C@H](C)CO)C[C@H]1C | -2.89% (inactive) |
| O=C(C[C@@H]1CC[C@@H]2[C@H](COC[C@@H](O)CN2Cc2ccc(F)cc2)O1)N1CCc2ccccc2C1 | 3.26% (inactive) |
| CC=Cc1ccc2n(c1=O)C[C@@H]1[C@@H](CO)[C@H](C(=O)NCCOC)[C@H]2N1Cc1nccs1 (mixture of isomers) | -3.74% (inactive) |
| C[C@@H]1CN([C@@H](C)CO)C(=O)c2cc(NC(=O)Nc3ccc(F)cc3)ccc2O[C@@H]1CN(C)CC1CCCCC1 | 6.19% [at 21 µM] (inactive) |
| CC(=O)N[C@H]1CC[C@H](CC(=O)NCc2ccc(Cl)cc2)O[C@H]1CO | -3.66% (inactive) |
| CCC(=O)Nc1ccc2c(c1)OC[C@@H](C)N(Cc1ccccn1)C[C@@H](C)[C@H](OC)CN(C)C2=O | 0.696% (inactive) |
| COc1ccc(C#Cc2cnc3c(c2)C(=O)N([C@@H](C)CO)C[C@H](C)[C@H](CN(C)CC2CCCC2)O3)cc1 | 1.65% (inactive) |
| C[C@H]1CN([C@@H](C)CO)C(=O)c2cccc(NC(=O)Nc3ccccc3)c2O[C@H]1CN(C)C | 1.83% [at 21 µM] (inactive) |
| O=C(C[C@@H]1CC[C@H]2[C@@H](COC[C@H](O)CN2C(=O)Nc2cccc(F)c2)O1)NCc1ccccc1F | 4.47% (inactive) |
| C/C=C/c1cnc2c(c1)C(=O)N([C@@H](C)CO)C[C@H](C)[C@@H](CN(C)C(=O)c1cccnc1)O2 | 8.94% (inactive) |
| CO[C@H]1CN(C)C(=O)c2cc(NC(C)=O)ccc2OC[C@@H](C)NC[C@@H]1C | 6.89% (inactive) |
